Measurements: PubChem BioAssay

System: wheat germ agglutinin (Triticum aestivum), Alexa647-labelled
Assay: Alexa647-WGA lectin binding to printed small molecules – biochemical, small-molecule microarray, 635/667 nm fluorescence, artefact control for SMM control-protein annotation, profiling panel (AID 1140);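 also: score merges 667 nm feature emission with signal to noise over triplicate slides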
Conditions: WGA-A647 binding, 635 nm fluorescence, higher = more signal

Row | SMILES | composite z-score
1 | CC#CC(=O)Oc1ccccc1C=CC(=O)OCC | 0.0601
2 | CC(C)CNC(=O)[C@@]1(Cc2ccccc2I)c2ccccc2C(=O)N(C2CCCCC2)[C@H]1c1ccc(CO)cc1 | 0.84
3 | O=C(c1ccccc1)N1C(=O)[C@]2(COC(c3ccc(OCCCO)cc3)=N2)Cc2ccccc21 | 1.12
4 | CC(C)(C)OC(=O)CC[C@]1(C(=O)N2CCOCC2)N=C(c2ccc(OCCCO)cc2)O[C@H]1c1ccccc1N=[N+]=[N-] | 1.02
5 | COCCOC(=O)N1C(=O)[C@@]2(c3cc(C#CCC(C(=O)OC)C(=O)OC)ccc31)[C@H](c1ccccc1OCCO)N1[C@H](c3ccccc3)[C@H](c3ccccc3)OC(=O)[C@H]1[C@@H]2C(=O)NC[C@H](O)c1ccccc1 | 0.339
6 | COCCCNC(=O)[C@]1(CCC(=O)OC(C)(C)C)N=C(c2ccc(OCCCO)cc2)O[C@@H]1c1ccccc1CN=[N+]=[N-] | 1.13
7 | CCOC(=O)C1=C[C@@H](C(C)(C)C)N(S(=O)(=O)c2ccc(C)cc2)[C@H]1c1ccc(F)cc1 | 0.723
8 | COc1cc(NN2C(C(O)c3ccco3)C=CC3C(=O)N(c4ccccc4)C(=O)C32)cc(OC)c1OC (stereo not given) | 0.0464
9 | CCC(CC)C(O)C1C=CC2C(=O)NC(=O)C2N1Nc1ccc(Cl)cc1Cl (stereo not given) | 0.788
10 | CCCC[C@H]1OB(O)C[C@H]2C1=C(COC)Cn1c(=O)n(-c3ccccc3)c(=O)n12 | 0.435
11 | C=C(COC)/C(=C/C[C@@H](OC(C)=O)c1ccc(OCCO)cc1)c1cnc2ccccc2c1 | 0.857
12 | CN(C)C(=O)[C@@]1(CCS(=O)(=O)c2ccccc2)COC(c2ccc(OCCCO)cc2)=N1 | 0.93
13 | CCCCCCc1nc(-c2ccc(OC)nc2)cc2c1[Si](C(C)C)(C(C)C)O[C@H]2c1ccccc1 | 0.211
14 | O=C(CS)NCCCCCCNC(=O)[C@@H]1C[C@@H]2C(=O)N[C@@H](Cc3ccccc3)C(=O)N2[C@@H]1c1cccc(OCCO)c1 | 0.1
15 | COC(=O)[C@@]1(Cc2ccc(OC)cc2)[C@H]2c3cc(C(=O)N(C)C)n(Cc4ccc(S(C)(=O)=O)cc4)c3C[C@H]2CN1C(=O)c1ccccc1 | 1.23
16 | O=C1C[C@@](C(=O)NC2CC2)(c2ccc([N+](=O)[O-])cc2)[C@@H](c2ccc(CO)cc2I)N1C1CCCCC1 | 0.587
17 | CN1C=C(C(=O)OCCS(C)(=O)=O)C(C(=O)OCCS(C)(=O)=O)=CC(c2ccc(CO)cc2)=CC1C1CC1 (stereo not given) | 0.922
18 | O=C1NC(=O)C2C1C=CC(C(O)c1cc(C(F)(F)F)cc(C(F)(F)F)c1)N2Nc1ccccn1 (stereo not given) | 0.574

Row | SMILES | composite z-score
19 | CN(C)CCCCCCNC(=O)[C@@H]1C[C@@H]2C(=O)N[C@@H](Cc3ccccc3)C(=O)N2[C@@H]1c1ccc(O)cc1 | 0.715
20 | Cc1nc2cc(Br)ccc2c(=O)o1 | 0.536
21 | O=C(NC1CC1)[C@@H]1c2ccccc2C(=O)N(Cc2ccccc2Cl)[C@H]1c1ccc(CO)cc1 | 0.447
22 | O[C@@H](Cc1ccccc1)[C@H]1C2C=CCCC=C2CN1Cc1cccc(Cl)c1 (stereo not given in full) | 0.593
23 | COCCOC(=O)N1C(=O)[C@@]2(c3cc(C#CCNC(N)=O)ccc31)[C@H](C(=O)N1CCN(c3ncccn3)CC1)[C@H]1C(=O)O[C@H](c3ccccc3)[C@H](c3ccccc3)N1[C@@H]2c1ccc(OCCO)cc1 | 0.723
24 | COCCOC(=O)N1C(=O)[C@@]2(c3cc(C#CCNC(N)=O)ccc31)[C@H](C(=O)Nc1nc3ccccc3s1)[C@H]1C(=O)O[C@H](c3ccccc3)[C@H](c3ccccc3)N1[C@@H]2c1ccc(OCCO)cc1 | 0.677
25 | CC(C)C(O)C1C=CC2C(=O)N(c3ccccc3)C(=O)C2N1Nc1ccc([N+](=O)[O-])cc1 (stereo not given) | 1.01
26 | CCOC(=O)C[C@H]1[C@H](OC(=O)c2ccccc2-c2ccccc2)[C@@H](NC(=O)CC(C)C)c2cc(OCCCO)ccc2N1C(=O)Cc1ccc(OC)cc1 | 0.288
27 | C=C(CCCC)/C(=C/C[C@H](OC(C)=O)c1ccccc1OCCO)c1cc(C(=O)OC)ccc1OC | -0.4
28 | C=CCC(OC(C)=O)[C@@H]1[C@@H](N(Cc2ccc(-c3ccccc3)cc2)C(=O)Cc2ccc(OC)cc2)c2cc(OCCCO)ccc2N1C(=O)Cc1ccc2ccccc2c1 (stereo not given in full) | 0.182
29 | COc1ccc(CCNC(=O)[C@@]2(Sc3ccc(C)cc3)CC(=O)N(C3Cc4ccccc4C3)[C@@H]2c2ccc(CO)cc2I)cc1 | -0.176
30 | COC(=O)[C@@]1(Cc2ccccc2)N=C(c2ccc(OCCCO)cc2)O[C@H]1c1ccccc1 | 0.609
31 | COCCOC(=O)N1C(=O)[C@@]2(c3cc(C#CCC(C(=O)OC)C(=O)OC)ccc31)[C@H](c1ccccc1OCCO)N1[C@H](c3ccccc3)[C@H](c3ccccc3)OC(=O)[C@H]1[C@@H]2C(=O)N1CCN(c2ncccn2)CC1 | 0.63
32 | C=C(CCCC)/C(=C/C[C@@H](OC(=O)c1ccncc1)c1ccc(OCCO)cc1)c1cc(C(=O)OC)ccc1OC | 0.229
33 | CCCCN1CC=CC23O[C@@H]4C=CCCOC(=O)C4[C@H]2C(=O)N(CCCCCCO)[C@@H]3C1=O (stereo not given in full) | 0.379
34 | CN(C)CCCC[C@@H]1NC(=O)[C@H]2C[C@@H](C(=O)NCCCCCCN)[C@@H](c3ccc(O)cc3)N2C1=O | 1.03
35 | COc1ccc(-c2cc3c(c(-c4ccc(Oc5ccccc5)cc4)n2)[Si](C(C)C)(C(C)C)OC3)cn1 | -0.12
